These results are taken from PubChem BioAssay.

A short description of assay [1]: growth inhibition of DIPG glioma cells, dose response, cell-based, SU-DIPG-XVII, MIPE5.0, CellTiter-Glo, qHTS (AID 1347060).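 As to AC50: cells exposed to compound for 48 hours before viability readout.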 Particulars: SU-DIPG-XVII viability, CellTiter-Glo ATP luminescence.
Assay [2] is described as follows: growth inhibition of DIPG glioma cells, dose response, cell-based, SU-DIPG-XIII, MIPE4.0, CellTiter-Glo, qHTS (AID 1347061; cut-off not given, nearly all actives have AC50 up to about 37 µM;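 also: cells exposed to compound for 48 hours before readout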). Particulars: SU-DIPG-XIII viability, CellTiter-Glo ATP luminescence. For orientation: Cellular ATP, detected with luciferase, serves as a proxy for viable cell number.
A short description of assay [3]: growth inhibition of DIPG glioma cells, dose response, cell-based, JHH-DIPG-1, MIPE4.0, CellTiter-Glo, qHTS (AID 1347062; cut-off not given, nearly all actives have AC50 up to about 27 µM;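 as to AC50: cells exposed to compound for two days before readout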). Particulars: JHH-DIPG-1 viability, CellTiter-Glo ATP luminescence.
Assay [4] in a line: growth inhibition of DIPG glioma cells, dose response, cell-based, SU-DIPG-IV, MIPE4.0, CellTiter-Glo, qHTS (AID 1347063; cut-off not given, nearly all actives have AC50 up to about 30 µM;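 also: compound exposure lasted 48 hours before the viability readout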). Particulars: SU-DIPG-IV viability, CellTiter-Glo ATP luminescence.
Assay [5] is described as follows: growth inhibition of DIPG glioma cells, dose response, cell-based, SU-DIPG-XIII, MIPE5.0, CellTiter-Glo, qHTS (AID 1347064; cut-off not given, nearly all actives have AC50 up to about 23 µM;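 as to AC50: cells exposed to compound for 48 hours before the viability read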). The following applies: SU-DIPG-XIII viability, CellTiter-Glo ATP luminescence.
Assay [6] in a line: viability loss in pontine glioma line – cell-based, SU-DIPG-XXV, MIPE5.0, CellTiter-Glo, qHTS, dose response (AID 1347065).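 Also: cells exposed to compound for 48 hours before ATP readout.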 The following applies: CellTiter-Glo ATP luminescence.
A short description of assay [7]: SU-DIPG-VI glioma cell viability, MIPE4.0 library, CellTiter-Glo luminescence, qHTS (AID 1347066; cut-off not given, nearly all actives have AC50 up to about 30 µM;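 also: cells exposed to compound for 48 hours before readout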). Particulars: CellTiter-Glo ATP luminescence.
Assay [8] in a line: JHH-DIPG-1 glioma cell viability, MIPE5.0 library, CellTiter-Glo luminescence, qHTS (AID 1347067).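 Also: cells exposed to compound for 48 hours before readout.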 Particulars: JHH-DIPG-1 glioma viability, CellTiter-Glo ATP luminescence.
The nature of assay [9]: sensitizers of A549 cells to miR-34 induction, primary screen, imaging, A549 dox-inducible miR-34, nuclei and caspase counts (AID 1347080;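 active = compounds whose cell count with miR-34 switched on is under 0.7 times the count with it off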). The following applies: A549 miR-34 inducible, Hoechst nuclei count, 48 h.
A short description of assay [10]: survival rescue of mitochondrial mutant cells in low glucose, primary screen, MELAS cybrids, Rieske KO mouse fibroblasts, CellTiter-Glo (AID 1508586;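 active = mean z-score across replicates of 1.96 or higher in either the MELAS or the Rieske mutant cell line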;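 also: z relative to plate mean and SD of compound and empty wells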).
The nature of assay [11]: SU-DIPG-XXV glioma cell viability, MIPE5.0 library, qHTS (AID 1347068; cut-off not given, nearly all actives have IC50 up to about 30 µM;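 as to IC50: cells exposed to compound for 48 hours before viability readout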). On the technique in general: qHTS replaces the single test concentration by a dilution series.
The nature of assay [12]: modifiers of HSF1 nuclear foci, imaging, Selleck Cancer Library (AID 1347162; in the data active = plate-normalised HSF1 focus index below about 0.46). The following applies: human cells, at 10 µM; SSMD: measured here: HSF1 foci SSMD mean; cell count: measured here: cell number; plate-normalised HSF1 focus index: stronger effect = lower value.
[13] abbreviates: stronger effect = lower value, cell number ratio, induced over uninduced.
[14] abbreviates: measured here: relative caspase fold change +Dox/-Dox.
The mark [15] stands for this setting: measured here: total cells with miR-34 induction, stronger effect = lower value.
[16] abbreviates: measured here: total cells without miR-34 induction.
Where [17] appears, read: MELAS cybrid survival, CellTiter-Glo 48 h, stronger effect = higher value.
Setting [18] is: Rieske KO mouse fibroblast survival, CellTiter-Glo 72 h.

Values joined by “and” are separate entries in the source; they are usually repeats but may differ in a detail not shown here. Identical values can stand only once. Results filed as inconclusive are left out. Active and inactive are the calls of the source. Unless noted, the limit is not given here; nearly all actives have AC50 up to about 26 µM.

Regarding `CCCCCCCN(CC)CCCC(O)c1ccc(NS(C)(=O)=O)cc1` (stereo not given), the compound was classed as inactive in [1], in [2], in assay [3], in assay [4], in assay [5] and in assay [6]. Also, the compound was classed as inactive in [7] and in assay [8]. The fold change in assay [9] (setting [13]) is 0.916 (inactive); in assay [9] (setting [14]) it was 0.577. Moreover, the cell count in assay [9] (setting [15]) amounted to 7740; in assay [9] (setting [16]) it was 8450. In addition, the z-score in assay [10] (setting [17]) is -0.187 (inactive) and 0.657 (inactive); in [10] (setting [18]), 0.0673 and -0.0365.

As for `COc1ccccc1N1CCN(CCN(C(=O)C2CCCCC2)c2ccccn2)CC1`, the call in [1], in [2], in assay [3], in assay [4], in [5] and in assay [7] was inactive. Besides, the call in assay [11] was inactive. Moreover, the fold change in assay [9] (setting [13]) is 0.953 (inactive) and 0.872 (inactive); in [9] (setting [14]), 0.882 and 0.761. In addition, the cell count in assay [9] (setting [15]) is 8900 and 8750; in assay [9] (setting [16]) it was 9340 and 10000. Further, the z-score in [10] (setting [17]) is -0.378 (inactive); in assay [10] (setting [18]), 0.432.

`CC1(C)CC(=O)c2c(C(F)(F)F)nn(-c3ccc(C(N)=O)c(NC4CCC(OC(=O)CN)CC4)c3)c2C1` (stereo not given): the AC50 in assay [1] is 186 nM (active); in assay [2], 662 nM (active); in assay [3], 148 nM (active); in assay [4], 418 nM (active); in assay [5], 417 nM (active); in assay [6], 235 nM (active). The AC50 in assay [8] was 166 nM (active). Besides, the IC50 in assay [11] is 263 nM (active). In addition, the fold change was 1.04 (inactive) in [9] (setting [13]) and 0.875 in assay [9] (setting [14]). Further, the cell count in assay [9] (setting [15]) amounted to 2840; in assay [9] (setting [16]), 2740. The results for the z-score in assay [10] (setting [17]) and in [10] (setting [18]) were 2.47 (active) and -1.59, respectively.

Consider `O=C(c1cncc(Br)c1)N1CCC(N2CCCC2)CC1`, for which the compound was called inactive in assay [1], in assay [2], in assay [3], in assay [4], in assay [5] and in assay [6]. For the same compound, in [11], the result was inactive. Further, the AC50 in [8] was 13200 nM (active). Moreover, the fold change in assay [9] (setting [13]) is 0.889 (inactive); in assay [9] (setting [14]), 0.588. In addition, the cell count in [9] (setting [15]) was 7820; in [9] (setting [16]), 8800. Besides, the z-score is -0.503 (inactive) in assay [10] (setting [17]) and -0.908 in assay [10] (setting [18]).

In the case of `Clc1ccc2c(N3CCN(CCCN4CCN(c5ccnc6cc(Cl)ccc56)CC4)CC3)ccnc2c1`, the result in assay [1], in [2], in assay [3], in assay [4], in assay [5] and in [7] was inactive. The result in [8] and in assay [11] was inactive. Besides, the fold change was 0.978 (inactive) in assay [9] (setting [13]) and 1.67 in assay [9] (setting [14]). For the same compound, the cell count in [9] (setting [15]) amounted to 8600; in assay [9] (setting [16]) it was 8790.

For `C[Se]CCC(N)C(=O)O` (stereo not given), the call in [1], in assay [2], in assay [3], in assay [4], in assay [5] and in [7] was inactive. Moreover, the outcome in assay [8] and in [11] was inactive.

As to `c1ccc(-c2nn3c(c2-c2ccnc4cc(OCCN5CCOCC5)ccc24)CCC3)nc1`, the outcome in assay [1], in [2], in assay [3], in assay [4], in assay [5] and in assay [7] was inactive. Further, in [8], the compound was called inactive. The compound also came in with an SSMD in assay [12] of 2.44. The cell count in [12] is 6520. Besides, the plate-normalised HSF1 focus index in [12] was 1.13 (inactive).

What is called AC50 is the concentration giving half of the maximal activity seen. Broadly, the IC50 is the concentration that inhibits the measured activity by half.
